Experiment [1] can be described thus: qHTS assay for small molecule agonists of the p53 signaling pathway (AID 651631; calls by dose curve; also: nearly all actives have a fitted effect of over 15% in size; also: potency is read from the fitted curve at half-maximal effect). The method in brief: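 HCT-116 cells carrying a stable p53 response element–beta-lactamase reporter were plated, rested 5 h at 37 °C, then exposed to compound in DMSO for 16 h at 37 °C; reporter activity was read as FRET substrate fluorescence after 2 h at room temperature.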
For orientation: Quantitative high-throughput screening tests each substance at several concentrations.

Experiment [2] in a line: qHTS assay for small molecules that induce genotoxicity in human embryonic kidney cells expressing luciferase-tagged ATAD5 (AID 651632). Also: nearly all actives have a fitted effect of over 15% in size. Also: potency is read from the fitted curve at half-maximal effect. The method in brief: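 A rise in luciferase signal from ATAD5-tagged HEK293T cells marks genetic stress. Cells were exposed to compounds for 16 hr at 37C, 5% CO2, then luciferase was quantified after a 30 min room-temperature incubation with Amplite.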

The nature of experiment [3]: qHTS assay for small molecule agonists of the p53 signaling pathway - cell viability (AID 651633; calls by dose curve; also: series mostly up to about 83 µM; nearly all actives have a fitted effect of over 30% in size). The method in brief: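 p53RE-bla cells, seeded at 4,000 per well and rested 5 h at 37 C/5% CO2, received compounds in DMSO for 16 h at 37 C. CellTiter-Glo was then added, and luminescence was read after 30 min at room temperature to gauge cytotoxicity.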
The nature of experiment [4]: qHTS assay for small molecules that induce genotoxicity in human embryonic kidney cells expressing luciferase-tagged ATAD5 - cell viability (AID 651634; calls by dose curve; also: nearly all actives have a fitted effect of over 25% in size; also: potency is read from the fitted curve at half-maximal effect). The method in brief: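 Cytotoxicity counter-readout: after 15.5 hr compound treatment at 37C, live-cell protease activity in ATAD5-luciferase HEK293T cells measured by CellTiter-Fluor fluorescence, 30 min development at 37C.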

The nature of experiment [5]: qHTS assay for small molecule disruptors of the mitochondrial membrane potential - cell viability (AID 720634; calls by dose curve;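 also: human HepG2 liver cancer cells; series mostly up to about 83 µM; nearly all actives have a fitted effect of over 20% in size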). The method in brief: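 Cytotoxicity was quantified from ATP content by CellTiter-Glo luminescence in the same wells as the MMP dye read-out. HepG2 (2,000 cells/well) were plated overnight and exposed to compounds for 1 hr at 37 C.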
Experiment [6] can be described thus: qHTS assay to test for compound auto fluorescence at 590 nm (red) in HepG2 cells (AID 720674). The method in brief:
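Rose Bengal sodium served as the red fluorophore standard. HepG2 monolayers (overnight attachment, MEM with 10% FBS) were exposed to test compounds for 1 hr at 37 C and read at Ex 540/Em 590 nm.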

Experiment [7] can be described thus: qHTS assay to test for compound auto fluorescence at 535 nm (green) in HepG2 cells (AID 720675).
Experiment [8] in a line: qHTS assay to test for compound auto fluorescence at 460 nm (blue) in HEK293 cells (AID 720678). The method, boiled down: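 Intrinsic compound fluorescence is recorded in live HEK293 cultures after overnight incubation at 37C, 5% CO2, using excitation 405 nm and emission 460 nm. Values are referenced to triamterene.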
Experiment [9] can be described thus: qHTS assay to test for compound auto fluorescence at 590 nm (red) in HEK293 cells (AID 720679). The method, boiled down:
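Red autofluorescence, HEK293 cells: 2,000 cells/well; attach 4-5 hr 37C; add 23 nL cpd or DMSO; incubate o/n 37C 5% CO2; read Ex540/Em590; Rose Bengal sodium reference.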

The nature of experiment [10]: qHTS assay for small molecule disruptors of the mitochondrial membrane potential (AID 720635). Also: potency is read from the fitted curve at half-maximal effect. The method in brief:
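HepG2 cells (2,000/well) attached overnight at 37C, then took compound for 1 hr at 37C, 5% CO2. Mito-MPS dye was added for 30 min; fluorescence was read at 490/535 nm (monomers) and 540/590 nm (aggregates).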

Drawing on PubChem BioAssay (Tox21), this text covers Potency for 19 compounds.

“And” between values parts separate entries of the source, which are not always exact repeats. Identical values can stand only once. Inconclusive results are not listed. The source made the active and inactive calls. Unless noted, calls follow the shape of the dose curve; as a rule, active = well fitted curve in the direction sought with a large enough effect in the repeat runs; inconclusive = weak or mixed curves; inactive = no such curve, though single readings can be large; an effect the other way counts as inactive or inconclusive. Non-standard residues stand in square brackets, D forms with d. Residues, ends and D or L forms follow the SMILES beside them. pGlu = O=C1CC[C@@H](C(=O)O)N1

Consider `CC[C@H]1NC(=O)[C@@H](NC(=O)c2ncccc2O)[C@@H](C)OC(=O)[C@H](c2ccccc2)NC(=O)[C@@H]2CC(=O)CCN2C(=O)[C@H](Cc2ccccc2)N(C)C(=O)[C@@H]2CCCN2C1=O`, for which the Potency entry in [1], in [2], in experiment [3], in [4], in experiment [5] and in experiment [6] was “inactive” each time. For the same compound, the Potency result in [7], in [8] and in experiment [9] was “inactive” throughout.

`CC(C)(C)CC(C)(C)c1cc(Cc2cc(C(C)(C)CC(C)(C)C)cc(-n3nc4ccccc4n3)c2O)c(O)c(-n2nc3ccccc3n2)c1`: the Potency entry in experiment [1], in experiment [2], in experiment [3], in experiment [4], in [5] and in experiment [6] was “inactive” throughout. Further, the Potency entry in experiment [7], in experiment [8] and in [9] was “inactive” throughout.

For the compound `COc1cc2c(cc1OC)CC(=O)N(CCCN(C)C[C@H]1Cc3cc(OC)c(OC)cc31)CC2`, the Potency result in [1], in experiment [2], in experiment [3], in experiment [4], in experiment [5] and in experiment [6] was “inactive” each time. For the same compound, the Potency entry in experiment [7], in experiment [8] and in experiment [9] was “inactive” each time.

For `CC[C@H](C)[C@H](NC(=O)[C@H](Cc1ccccc1)NC(=O)[C@H](C)NC(=O)[C@H](CC(=O)O)NC(=O)[C@H](CCCCN)NC(=O)[C@H](CO)NC(=O)[C@@H]1CCCN1C(=O)[C@@H]1CCC(=O)N1)C(=O)NCC(=O)N[C@@H](CC(C)C)C(=O)N[C@@H](CCSC)C(N)=O` ([pGlu]PSKDAFIGLM-NH2), the Potency entry in experiment [1], in experiment [2], in experiment [3], in experiment [4], in experiment [5] and in experiment [6] was “inactive” throughout. In addition, the Potency result in [7], in experiment [8] and in experiment [9] was “inactive” throughout.

Regarding `C[N+]1(C)CCN(CC(O)(c2ccccc2)C2CCCCC2)CC1` (stereo not drawn), the Potency result in experiment [1], in [2], in experiment [3], in [4], in [5] and in experiment [10] was “inactive” each time. In addition, the Potency entry in experiment [6], in experiment [7], in experiment [8] and in experiment [9] was “inactive” in each case.

With `CCCC(=O)O[C@]1(C(=O)COC(=O)CC)[C@@H](C)C[C@H]2[C@@H]3CCC4=CC(=O)C=C[C@]4(C)[C@@]3(F)[C@@H](O)C[C@@]21C`, the Potency entry in experiment [1], in experiment [2], in [3], in experiment [4], in [5] and in experiment [6] was “inactive” throughout. Also, the Potency result in [7], in experiment [8] and in [9] was “inactive” in each case. The Potency in experiment [10] is 26.6 µM (active).

As to `CC(C)CN(C[C@@H](OP(=O)(O)O)[C@H](Cc1ccccc1)NC(=O)O[C@H]1CCOC1)S(=O)(=O)c1ccc(N)cc1`, the Potency result in experiment [1], in [2], in [3], in experiment [4], in [5] and in experiment [10] was “inactive” each time. The Potency result in [6], in [7], in experiment [8] and in experiment [9] was “inactive” in each case.

Turning to `CNCC(O)c1ccc(OC(=O)C(C)(C)C)c(OC(=O)C(C)(C)C)c1` (stereo not drawn), the Potency result in experiment [1], in [2], in experiment [3], in experiment [4], in experiment [5] and in [6] was “inactive” each time. Further, the Potency entry in experiment [7] and in [8] was “inactive” throughout.

For `OC[C@H]1O[C@@H](n2cnc3c2NC=NC[C@H]3O)C[C@@H]1O`, the Potency result in experiment [1], in [2], in [3], in experiment [4], in experiment [5] and in experiment [6] was “inactive” throughout. Further, the Potency result in experiment [7], in experiment [8] and in experiment [9] was “inactive” in each case.

As to `NCc1ccccc1CC(=O)N[C@@H]1C(=O)N2C(C(=O)O)=C(CSc3nnnn3CC(=O)O)CS[C@H]12`, the Potency result in experiment [1], in experiment [2], in experiment [3], in [4], in experiment [5] and in [6] was “inactive” throughout. The Potency entry in experiment [7] and in experiment [8] was “inactive” in each case.

With `O.O=C([O-])CC([S-])C(=O)[O-].[Au+].[Na+].[Na+]` (stereo not drawn), the Potency entry in experiment [1], in [2], in experiment [3], in experiment [4], in experiment [5] and in experiment [10] was “inactive” in each case. In addition, the Potency entry in experiment [6], in experiment [7], in experiment [8] and in experiment [9] was “inactive” each time.

Consider `C[Se]CCC(N)C(=O)O` (stereo not drawn), for which the Potency entry in [1], in [2], in experiment [3], in [4], in experiment [5] and in experiment [6] was “inactive” in each case. In addition, the Potency result in experiment [7] and in experiment [8] was “inactive” throughout.

Consider `CC(=O)[C@]1(O)Cc2c(O)c3c(c(O)c2[C@@H](O[C@H]2C[C@H](N)[C@H](O)[C@H](C)O2)C1)C(=O)c1c(O)cccc1C3=O`, for which the Potency was 944 nM (active) and 2.37 µM (active) in [1]; 750 nM (active) and 944 nM (active) in [2]; 10.6 µM (active) and 11.9 µM (active) in experiment [4]; 441 nM (active) and 5.31 µM (active) in experiment [10]. The Potency entry in experiment [3], in experiment [5], in experiment [6], in [8] and in [9] was “inactive” throughout.

For the compound `CC(C(=O)O)c1ccc(C2CCCCC2)c2ccccc12` (stereo not drawn), the Potency entry in experiment [1], in experiment [2], in experiment [3], in experiment [4], in [5] and in experiment [6] was “inactive” throughout. In addition, the Potency entry in [7] and in experiment [8] was “inactive” each time.

Take `O=C(O)c1cc(O)c2c(c1)[O][Bi][O]2`: the Potency result in experiment [1], in experiment [2], in [3], in experiment [4], in experiment [5] and in experiment [6] was “inactive” throughout. Besides, the Potency result in experiment [7], in [8] and in [9] was “inactive” in each case.

In the case of `CC#CCC(C)[C@H](O)/C=C/[C@@H]1[C@H]2C/C(=C/CCCC(=O)O)C[C@H]2C[C@H]1O` (stereo partly drawn), the Potency entry in [1], in experiment [2], in [3], in [4], in experiment [5] and in experiment [10] was “inactive” in each case. The Potency entry in experiment [6], in [7], in [8] and in experiment [9] was “inactive” throughout.

In the case of `CC(O)[C@@H]1NC(=O)[C@H](CCCCN)NC(=O)[C@@H](Cc2c[nH]c3ccccc23)NC(=O)[C@H](Cc2ccccc2)NC(=O)[C@@H](NC(=O)[C@H](N)Cc2ccccc2)CSSC[C@@H](C(=O)N[C@H](CO)[C@@H](C)O)NC1=O` (stereo partly drawn), the Potency result in [1], in [2], in experiment [3], in experiment [4], in experiment [5] and in experiment [6] was “inactive” throughout. Also, the Potency result in [7], in experiment [8] and in [9] was “inactive” throughout.

For the compound `CCCCOC(=O)C(=O)Nc1cccc(-c2nn[nH]n2)c1`, the Potency result in experiment [1], in experiment [2], in [3], in [4], in experiment [5] and in experiment [10] was “inactive” throughout. Further, the Potency result in [6], in experiment [7], in [8] and in experiment [9] was “inactive” in each case.

Consider `CC(C)[C@@H]1CC[C@@H](C)C[C@H]1OC(=O)c1ccccc1O`, for which the Potency entry in [1], in experiment [2], in experiment [3], in [4], in experiment [5] and in experiment [6] was “inactive” throughout. For the same compound, the Potency entry in experiment [7], in experiment [8] and in experiment [9] was “inactive” in each case.
